An excerpt weighted towards active compounds, which were near 2.4% of everything screened.
NOD2 RIPK2 PPI: NOD2-RIPK2 binding disruptors in cells, primary screen, fluorescence, CHO cells, BLA complementation; CCF4 ratio; inhibition, % at 4.98 µM; 360,000 compounds, 0.38% hits; AID 624267, 2012; in the data active = inhibition above about 21%
HSF-1 act: HSF-1 activators, primary screen, NIH3T3-HGL cells, MG132 stress, luminescence, single point; 300,000 compounds, 1.7% hits; NIH3T3-HGL HSF-1 luciferase reporter, 8 h; 100% = twice DMSO control signal; AID 504408, 2011; activation, % at 9 µM;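 active = mean replicate activation of at least 50% with a set share of replicates each reaching 50%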
TLR4 MyD88 comp: inhibitors of TLR4-MyD88 association in cells, primary screen, cell-based, HeLa CL3-4, BLA complementation, FRET ratio | HeLa CL3-4 TLR4/MyD88 BLA complementation | 200,000 compounds, 0.18% hits | AID 861, 2007 | inhibition, % at 8.4 µM; in the data active = inhibition above about 25%
Target sequence (O00206 whole entry, looked up): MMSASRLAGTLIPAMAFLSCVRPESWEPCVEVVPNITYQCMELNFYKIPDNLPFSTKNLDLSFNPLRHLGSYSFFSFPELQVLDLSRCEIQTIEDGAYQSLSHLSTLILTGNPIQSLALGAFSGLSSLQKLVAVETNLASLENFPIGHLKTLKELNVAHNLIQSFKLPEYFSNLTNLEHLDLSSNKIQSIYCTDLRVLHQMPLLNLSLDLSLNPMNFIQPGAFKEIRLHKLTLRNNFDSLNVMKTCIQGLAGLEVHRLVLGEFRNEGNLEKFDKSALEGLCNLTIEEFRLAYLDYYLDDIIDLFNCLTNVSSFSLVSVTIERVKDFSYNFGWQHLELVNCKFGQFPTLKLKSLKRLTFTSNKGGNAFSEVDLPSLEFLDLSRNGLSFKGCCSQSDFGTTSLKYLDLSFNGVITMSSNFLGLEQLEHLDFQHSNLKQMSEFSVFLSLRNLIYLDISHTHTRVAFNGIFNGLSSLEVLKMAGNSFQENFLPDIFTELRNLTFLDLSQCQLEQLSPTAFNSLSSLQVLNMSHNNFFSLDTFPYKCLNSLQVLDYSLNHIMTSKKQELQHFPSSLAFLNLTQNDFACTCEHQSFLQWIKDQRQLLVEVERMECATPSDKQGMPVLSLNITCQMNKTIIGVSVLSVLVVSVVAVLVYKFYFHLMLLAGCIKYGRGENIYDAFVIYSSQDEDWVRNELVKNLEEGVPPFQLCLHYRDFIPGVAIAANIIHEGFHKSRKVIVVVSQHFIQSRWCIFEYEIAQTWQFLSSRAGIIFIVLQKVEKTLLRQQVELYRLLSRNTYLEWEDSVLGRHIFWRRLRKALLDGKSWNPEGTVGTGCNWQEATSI
Target sequence (Q99836 whole entry, looked up): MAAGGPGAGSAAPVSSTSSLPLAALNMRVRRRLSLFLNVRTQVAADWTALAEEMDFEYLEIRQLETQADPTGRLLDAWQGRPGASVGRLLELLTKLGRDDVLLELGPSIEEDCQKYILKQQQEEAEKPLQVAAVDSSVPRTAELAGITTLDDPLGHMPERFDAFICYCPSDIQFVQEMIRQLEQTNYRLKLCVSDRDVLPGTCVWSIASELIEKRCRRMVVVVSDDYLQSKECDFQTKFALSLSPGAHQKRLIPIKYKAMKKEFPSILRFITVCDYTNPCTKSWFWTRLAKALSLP
TLR9-MyD88 inh: inhibitors of TLR9-MyD88 association in cells, primary screen, cell-based, CHO, BLA complementation, fluorescence | 340,000 compounds, 0.21% hits | CCF4 FRET ratio | inhibition, % at 4.98 µM | Toll-like receptor 9 (Homo sapiens) + Myeloid differentiation primary response protein …;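 active = inhibition above the mean over all tested compounds plus 3 SD, cut at about 21% in these data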
HSF1 inhib: HSF1 inhibitors in luciferase reporter cells, primary screen, cell-based, NIH3T3, luminescence | 300,000 compounds, 0.77% hits | activity change, negative = inhibition, % at 7.5 µM (by protocol) | AID 2098, 2009 | NIH3T3-HGL HSE-luciferase, MG132-induced, luminescence 8 h; stronger effect = lower value;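 active = more than half of replicate wells show activity change below -50%, luminescence cut by over half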;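 note: luciferase reports HSF-1 transcriptional activity via heat shock element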
A number is an active result; 0 = inactive; - = no result given.

SMILES | NOD2 RIPK2 PPI | HSF-1 act | TLR4 MyD88 comp | TLR9-MyD88 inh | HSF1 inhib
Cc1ccc(OCCCC(=O)Nc2nccs2)cc1 | 0 | 0 | 0 | 0 | 0
O=C(NCCNc1ccnc2cc(Cl)ccc12)c1ccccc1F | 0 | 0 | - | 0 | -79
CC(C)(C)c1cc(NC(=O)CCSc2nnc3ccccn23)cc(C(C)(C)C)c1 | 0 | 54 | 0 | 0 | 0
CCOC(=O)C1(C)CCCN(C(=O)c2ccccc2F)C1 (stereo not drawn) | 0 | - | - | - | -
Cc1ccc(-c2cnc3cc(C)nn3c2)cc1 | 0 | 56.8 | 0 | 0 | 0
CN(C)c1ccc(C2Nc3ccccc3C(=O)N2CCCN2CCOCC2)cc1 (stereo not drawn) | 0 | 0 | - | 0 | -68
COc1cccc(NC(=O)CSc2nc3c(sc4ccccc43)c(=O)n2CCCN2CCCC2)c1 | 0 | 0 | - | 0 | 0
NC(=O)CSC1=N/C(=C\c2ccco2)C(=O)N1c1ccc(OC(F)F)cc1 | 0 | 72 | 0 | 0 | 0
COc1ccc(C=O)cc1CN1CCCN(Cc2ccc(Cl)cc2)S1(=O)=O | 0 | 0 | - | 0 | -80
O=C(N/N=C1/CC2C=CCC12)c1cccs1 (stereo not drawn) | 0 | 0 | - | 0 | 0
Cc1ccc(SCC(=O)OCC(=O)NC2(C#N)CCCCC2)cc1 | 0 | 0 | - | 0 | 0
O=C(c1cccs1)N1N=C(c2ccccc2)CC1c1ccccc1O (stereo not drawn) | 0 | - | 0 | 0 | -
S=C(Nc1ccc2nsnc2c1)NC1CCCCC1 | 0 | 82 | 0 | 0 | 0
CC(/C=N/NC(=O)c1cc(-c2ccccc2)nc2ccccc12)=C\c1ccco1 | 0 | 54.5 | 0 | 0 | 0
CC(=O)c1cn(CC(=O)Nc2ccccc2C)c2ccccc12 | 0 | 0 | 0 | 0 | -80
Cc1ccc(C(=O)N2CCN(C/C=C/c3ccccc3)CC2)cc1S(=O)(=O)N1CCOCC1 | 0 | - | - | 0 | -
CCOc1ccc(NC(=O)c2cccnc2C(=O)O)cc1 | 0 | 0 | 0 | 0 | -66
CCOc1ccc2nc(N(Cc3ccccc3)C(=O)CCNC(C)=O)sc2c1 | 0 | 57 | - | 0 | 0
CC(/C=N/NC(=O)c1ccncc1)=C\c1ccccc1 | 0 | 0 | 0 | 0 | 0
COc1cccc(C(O)c2ncc(-c3cccc(F)c3)[nH]2)c1 (stereo not drawn) | 0 | - | - | - | -
Cc1cccc(NC(=O)C[n+]2ccccc2)c1 | 0 | 0 | - | 0 | 0
O=C(Oc1ccc(NC2=NS(=O)(=O)c3ccccc32)cc1)c1cccnc1 | 0 | 52.5 | 0 | 0 | 0
CCOC(=O)C(NC(=O)Nc1ccccc1)(OCC)C(F)(F)F (stereo not drawn) | 0 | 0 | 0 | 0 | 0
CC(=O)Nc1ccc(Oc2sc(C(=O)c3ccccc3)c(N)c2C#N)cc1 | 0 | 87 | 0 | 0 | 0
CC(=O)N(c1ccccc1)c1nnc(-c2cnc(C)cn2)s1 | 0 | 54 | 0 | 0 | 0
SMILES | NOD2 RIPK2 PPI | HSF-1 act | TLR4 MyD88 comp | TLR9-MyD88 inh | HSF1 inhib
O=C(NCCc1ccccc1)c1ccc(CS(=O)Cc2ccc(Cl)cc2)o1 (stereo not drawn) | 0 | 0 | - | 0 | 0
COc1cc(OC)c(OC)cc1/C=N/Nc1nc2ccccc2[nH]1 | 0 | 266.5 | - | 0 | 0
CC(=O)N/C(N)=N/c1nc(=O)c2ccccc2s1 | 0 | 0 | - | 0 | 0
CC(=O)C1CCC2C3CCC4CC(=O)CCC4(C)C3C(C)(O)CC12C (stereo not drawn) | 0 | - | - | 0 | -
O=C(CN1C(=O)NC2(CCCCC2)C1=O)Nc1cccc(S(=O)(=O)N2CCCC2)c1 | 0 | - | - | 0 | -
COc1cc(/C=C/C(=O)OCC(=O)NCC(=O)Nc2cccc(C)c2C)ccc1OC(F)F | 0 | - | - | 0 | -
Cn1c2ccccc2c(=O)c2cc(C#CC3(O)CCCCC3)ccc21 | 0 | 0 | - | 0 | -85
C#CCNC(=O)C[C@@H]1C[C@@]2(C(=O)OCC)CCCC=C2N(Cc2ccccc2)C1=O | 0 | - | - | - | -
Cn1c(=O)c2c(nc(Sc3ncnn3CC(=O)N3CCOCC3)n2C)n(C)c1=O | 0 | 0 | - | 0 | -88
CCC(c1nnnn1Cc1ccco1)N(Cc1ccccc1OC)Cc1cc2cc(C)ccc2[nH]c1=O (stereo not drawn) | 0 | 89 | 0 | 0 | 0
O=C(N/N=C/c1cc(Br)ccc1O)c1ccncc1 | 0 | 0 | - | 0 | 0
COc1ccc(/C=N/Nc2nncn2N)cc1Br | 0 | 78 | - | 0 | 0
C(/C=C/c1ccccn1)=C\c1ccccc1 | 0 | 61 | - | 0 | 0
O=C(O)c1ccc(C[n+]2c(-c3ccccc3)csc2Nc2ccccc2)cc1 | 0 | 0 | 0 | 0 | 0
COc1cccc(CSc2nc3ccccc3[nH]2)c1 | 0 | 111.9 | 0 | 0 | 0
O=c1[nH][nH]c(-c2ccccc2O)c1C(C[N+](=O)[O-])c1ccccc1 (stereo not drawn) | 0 | 228.2 | 0 | 0 | 0
COc1ccc(NS(=O)(=O)c2ccc3nc(COc4cccc5ccccc45)[nH]c3c2)cc1 | 0 | 0 | 0 | 0 | 0
CCN(CC)CCCN1C(=O)c2oc3ccccc3c(=O)c2C1c1cccc(OC)c1OC (stereo not drawn) | 0 | 67 | 0 | 0 | 0
N#CC(=C1N=c2ccccc2=N1)c1c(O)[nH]c2ccccc12 | - | - | 0 | - | -
O=C(Nc1ccccc1)N1CCN(Cc2ccc3c(c2)OCO3)CC1 | 0 | 0 | 0 | 0 | 0
O=C(/C=C/c1cccc([N+](=O)[O-])c1)N1CCN(c2ccccn2)CC1 | 0 | 0 | - | 0 | 0
Oc1ccc(-c2csc(Nc3ccccn3)n2)cc1 | 0 | 63 | - | 0 | 0
NNC(=O)CSc1cccc2cccnc12 | 0 | 0 | 0 | 0 | 0
CCOC(=O)C(=Cc1ccc(OCc2ccc([N+](=O)[O-])cc2)c(OC)c1)C(=O)OCC | 0 | 77.0 | 0 | 0 | 0
N#C/C(=C\c1ccccn1)c1nc2ccccc2s1 | 0 | 82.7 | 0 | 0 | 0
SMILES | NOD2 RIPK2 PPI | HSF-1 act | TLR4 MyD88 comp | TLR9-MyD88 inh | HSF1 inhib
O=C(Nc1ccc(F)cc1F)Nc1ccc(F)cc1F | 0 | 0 | 0 | 0 | 0
Fc1ccc(C2CC(c3ccco3)=NN2c2ccccc2)cc1 (stereo not drawn) | 0 | 0 | 0 | 0 | 0
COC(=O)c1ccc(CSC(=N)N)o1 | 0 | 0 | 0 | 0 | 0
COc1ccc(C(=O)Nc2cccc(C)c2)cc1 | 0 | 62 | 0 | 0 | 0
COc1ccc(C(=O)COC(=O)c2cccnc2SC)cc1 | 0 | 68 | 0 | 0 | 0
Cc1nc2ccc(NC(=O)CCS(=O)(=O)c3ccccc3)cc2s1 | 0 | 0 | 0 | 0 | 0
